From PubChem BioAssay
MCF10A rerep – DNA re-replication induction in MCF 10a cells | MCF 10A DNA re-replication, Hoechst nuclear intensity, 48 h | Potency, µM (doses to about 46.1 µM), without a hit: at the highest dose activity, positive = re-replication, actives largely listed as activators | hit rate 2.9% among 350,000; also: % of control where 0% means no effect; nearly all actives have a fitted effect of over 50% in size
PINK1 expr mod – changes PINK1 expression; PINK1 immunofluorescence, high-content cytometry, 24 h; Potency, µM (series often up to 76.6 µM), for inactives: at the highest dose activation (PINK1 increase), actives largely listed as activators; hit rate 0.2% among 410,000; AID 624263; active = well fitted activation curve with a large enough effect; inconclusive = small, poorly fitted or top-dose-only effect; cell line not stated here; also: % of control where 0% means no effect; nearly all actives have a fitted effect of over 65% in size
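A stable cell line was treated with compounds at 5 concentrations for 24 hours, with CCCP as control. PINK1 levels and mitochondrial localization were measured by immunofluorescence with mitochondrial, cell and nuclear markers after fixation, read by laser-scanning cytometry.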
KB-V1 MDR tox – KB-V1 MDR subline cytotoxicity; KB-V1 MDR cells viability, CellTiter-Glo, 72 h; Potency, µM (highest dose often 46.1 µM), usual class: cytotoxic; hit rate 3.4% among 400,000; also: % is scaled to controls: 0 for no effect and ±100 for the full control effect; nearly all actives have a fitted effect of over 60% in size
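KB-V1 cells (P-gp-expressing MDR subline of KB-3-1) in phenol-red-free DMEM with 10% FBS were exposed to library compounds over a concentration series for 72 h at 37 degrees C. Viability read by CellTiter-Glo luminescence; concentration-effect curves fitted after normalization.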
KB-3-1 cytotox – kills parental KB-3-1 adenocarcinoma cells; KB-3-1 viability, CellTiter-Glo ATP luminescence, 72 h; Potency, µM (highest dose often 46.1 µM), most hits filed as cytotoxic; hit rate 1.4% among 400,000; also: % is scaled to controls: 0 for no effect and ±100 for the full control effect; nearly all actives have a fitted effect of over 60% in size
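KB-3-1 parental drug-naive adenocarcinoma cells in DMEM/10% FBS, incubated 72 h at 37 C with pin-transferred compounds across a concentration series. Viability by CellTiter-Glo luminescence; concentration-response curves fitted after normalization.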
SW480 rereplic – induces DNA re-replication in SW480 colon adenocarcinoma cells | SW480 DNA re-replication, Hoechst DNA content imaging, 48 h | Potency, µM (top dose mostly 46.1 µM), for the others: at the top dose re-replication activation, actives largely listed as activators | hit rate 1.8% among 340,000 | AID 624297; also: % of control where 0% means no effect; nearly all actives have a fitted effect of over 55% in size
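Hoechst fluorescence of nuclei (405 nm excitation, 500-530 nm emission) measured by plate-scanning imager after 48 hr compound exposure at 37 C; re-replication scored as increased number of nuclei with elevated intensity.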
TSG101-PTAP inh – blocks PTAP/TSG101 interaction to inhibit HIV-1 budding; Q99816; Fluorescence polarization, FITC-PTAP peptide / Tsg101 binding; Potency, µM (highest dose often 115 µM), for inactives: at the highest dose activity change, negative = inhibition, most hits filed as inhibitors; 340,000 tested, under 10 active; active = well fitted inhibition curve with a large enough effect in the main read-out, with a control signal flat, not every such curve was filed as active; inconclusive = small, poorly fitted or top-dose-only effect, or effect the other way, or a change in a side signal; inactive = no such curve, though single readings can be large or run the other way; also: % of control where 0% means no effect
Target sequence (Q99816 whole entry, looked up): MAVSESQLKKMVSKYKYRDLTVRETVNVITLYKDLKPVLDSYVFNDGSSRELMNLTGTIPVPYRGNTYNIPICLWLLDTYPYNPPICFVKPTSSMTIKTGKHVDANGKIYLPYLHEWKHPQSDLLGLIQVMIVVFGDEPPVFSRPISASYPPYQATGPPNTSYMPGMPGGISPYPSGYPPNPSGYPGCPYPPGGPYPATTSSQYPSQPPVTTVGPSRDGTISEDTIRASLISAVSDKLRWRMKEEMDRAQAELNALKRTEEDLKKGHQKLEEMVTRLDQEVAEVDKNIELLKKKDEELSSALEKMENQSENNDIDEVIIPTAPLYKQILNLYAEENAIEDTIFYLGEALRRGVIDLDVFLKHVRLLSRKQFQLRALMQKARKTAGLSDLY
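Tsg101 binding domain (10 uM final) was mixed with compound and a FITC-labeled PTAP peptide (50 nM final) in HEPES pH 7.5 buffer with NaCl, Tween 20, EDTA and TCEP; fluorescence polarization was read after 20 min at r.t.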
* marks the source's active call; other numbers are inactive results; i = inactive; ? = inconclusive; . = no result shown; [ ] = remark or other dose. Sampled rows, rich in hits. Any-hit rate of the full collection: about 6.8%. Unless noted, calls follow the shape of the dose curve; as a rule, active = well fitted curve in the direction sought with a large enough effect; inconclusive = small, poorly fitted or top-dose-only effect, or another doubt; inactive = no such curve, though single readings can be large; an effect the other way counts as inactive or inconclusive. Potency is read from the fitted curve at half-maximal effect.

SMILES	MCF10A rerep	PINK1 expr mod	KB-V1 MDR tox	KB-3-1 cytotox	SW480 rereplic	TSG101-PTAP inh
CN(C(=O)CN1C(=O)S/C(=C\c2cccc(Cl)c2)C1=O)C1CCS(=O)(=O)C1 (stereo unspecified)	23.1µM*	-0.5%	i	i	-2.7%	0.1%
CCOC(=O)c1sc(NC(=O)c2c(-c3ccccc3)c(-c3ccccc3)nn(C)c2=O)nc1C	.	-0.1%	.	.	.	.
COc1ccccc1Nc1nc(NCc2ccco2)c2ccccc2n1	23.1µM*	?	?	i	-24.5%	1.4%
Cc1cccc(C)c1OCC(=O)Nc1c(C(=O)c2ccc(Br)cc2)oc2ccccc12	.	-0.3%	i	i	.	.
Cc1ccc(-n2nnc(-c3nsc(NC(=O)c4ccccc4C)n3)c2C)cc1Cl	.	9.4%	?	i	.	.
CCN(c1ccccc1)c1ncnc2c1cnn2-c1ccc(OC)cc1	.	2.6%	i	i	.	.
COc1ccc(C2C(C#N)=C(C)NC3=C2C(=O)c2ccccc23)cc1 (stereo unspecified)	17.1%	14.3%[38.3 µM]	i	i	0.1%	-8.4%
CC(C)(C)OC(=O)N1CCC(c2c(C(=O)Nc3ccc4c(c3)OCO4)cnn2-c2ccc(F)cc2F)CC1	.	-0.6%	i	i	.	.
COc1ccc(-c2cn[nH]c2-c2ccc(O)cc2O)cc1OC	1.1%	1.7%	i	i	3.0%	-1.4%
O=C(Nc1ccc2c(c1)nc1n2CCSC1)c1ccccc1	2.6%	1.1%	13µM*	?	-10.6%	-2.1%
Cc1ccc(N2CCN(S(=O)(=O)c3ccc(Cl)c4ccccc34)CC2)c(C)c1	.	0.3%	i	i	.	.
COc1cc(C2C(C#N)=C(C)NC3=C2C(=O)c2ccccc23)cc(OC)c1OC (stereo unspecified)	3.4%	?	?	2.06µM*	-4.6%	-9.4%
Cc1ccc(/C=N/NC(=O)c2cc(-c3ccccc3)nc3ccccc23)o1	5.8µM*	1.6%	i	i	?	-7.8%
Cc1cccc(Nc2nc(N)c([N+](=O)[O-])c(NCc3ccco3)n2)c1	?	-2.3%	7.31µM*	?	?	-3.2%
COc1cc2c(cc1OC)C(c1cccc(Br)c1)CC(=O)N2 (stereo unspecified)	?	2.3%	i	i	-68.7%	-2.9%
C/C(=C\c1ccc(N)cc1)c1nc2ccccc2[nH]1	3.2%	1.1%	i	i	-12.5%	-2.8%
CC1=CC(=O)C(C(C)C)=C/C1=C(\c1cc(C(C)C)c(OP(=O)(O)O)cc1C)c1ccccc1C(=O)O	20.6µM*	-2.7%	?	16.4µM*	?	-3.3%
CCOC(=O)/C(=C\c1ccccc1)C(=O)c1cc(C(C)=O)c(Nc2ccccc2)s1	20.3%	-1.9%[38.3 µM]	?	i	10.9%	-3.2%
O=c1oc2ccc3ccccc3c2cc1-c1nc2c(s1)CCc1ccccc1-2	.	1.1%	i	?	.	.
COc1ccc(-c2nc3cc(C)ccc3cc2CN(C(=O)c2ccc(C)s2)C2CC2)cc1OC	.	-0.7%	.	.	.	.
O=C(NCC1Cc2cccc(-c3cnccn3)c2O1)c1ccc(F)c(Cl)c1 (stereo unspecified)	.	0.6%	.	.	.	.
COCCn1c(C)cc(O)c(C(c2ccccc2)N2CCN(C)CC2)c1=O (stereo unspecified)	.	0.2%	i	i	.	.
COc1ccc(-c2nc3cnc(Nc4cccc(OC)c4)nc3n(CCC#N)c2=O)cc1	.	44.7µM*	.	.	.	.
CC(C)(C)c1ccc(-n2ncc3c2CCCC3NC(=O)CCN2CCCC2=O)cc1 (stereo unspecified)	-1.2%	3.6%	i	i	-13.1%	2.8%
O=C1CCc2cc(S(=O)(=O)Nc3cccc(B(O)O)c3)ccc2N1	.	.	i	i	.	.
SMILES	MCF10A rerep	PINK1 expr mod	KB-V1 MDR tox	KB-3-1 cytotox	SW480 rereplic	TSG101-PTAP inh
Cc1ccc(C(=O)Nc2cccc(S(=O)(=O)N3CCCCC3)c2)cc1[N+](=O)[O-]	?	0.4%	?	20.6µM*	-31.3%	-0.1%
CC(CCC(=O)O)C1CCC2C3C(O)C[C@@H]4CC(O)CC[C@@]4(C)C3CC(O)[C@]12C (stereo partly specified)	.	1.1%	.	.	.	.
COc1cc(/C=C2\CCC/C(=C\c3ccc(O)c(OC)c3)C2=O)ccc1O	4.11µM*	-1.5%	?	?	?	-5.6%
Cc1nn(-c2ccccc2)c(C)c1/C=N/NC(=O)c1cc(C23CC4CC(CC(C4)C2)C3)[nH]n1	2.59µM*	-1.0%	?	?	19.6%	-1.1%
CCOC(=O)c1c(Nc2ccc(Cl)cc2)sc(/C=C2\C=Nc3ccccc32)c1O	?	10µM*	?	i	?	10.8%
COc1ccc(NS(=O)(=O)c2ccc(N3CCOCC3)c(NC(=O)C(C)C)c2)cc1	9.1%	0.3%	18.4µM*	?	-0.1%	-0.2%
Cc1noc(C)c1COc1ccc(C(=O)N2CCN(S(=O)(=O)c3ccc(Cl)cc3)CC2)cc1	4.0%	?	i	i	1.8%	-0.8%
COc1ccc(Oc2ncc3nc(-c4cn(C)c5ccccc45)c(=O)n(C)c3n2)cc1	.	-0.4%	.	.	.	.
COc1ccc(NC(=O)CN(C)C(=O)c2cn(-c3ccccc3)nc2-c2ccc(Cl)cc2)cc1	14.5%	-1.3%	23.1µM*	?	23.1µM*	-2.1%
COC(=O)c1cccnc1-n1c(=O)c2cccnc2n(Cc2ccc(Cl)cc2)c1=O	0.4%	4.7%[38.3 µM]	23.1µM*	?	6.4%	-0.2%
COc1ccc(OC)c(-c2cc(Cl)c3c(c2)CC(CNC(=O)[C@@H]2CCCN2C(C)=O)O3)c1 (stereo partly specified)	.	0.1%	.	.	.	.
COc1ccc(-n2ncc(C(=O)NCc3ccc4c(c3)OCO4)c2C2CCN(C(=O)OC(C)(C)C)CC2)cc1	.	-0.5%	i	i	.	.
C=CCNCCCCOc1ccc(Br)cc1C	25.9µM*	15.6%	i	i	?	-2.2%
CCOC(=O)C1CCCN(C(=S)Nc2ccc(Nc3ccccc3)cc2)C1 (stereo unspecified)	2.0%	1.9%	i	i	-10.3%	0.5%
CCOC(=O)C1=C(C)NC2=C(C(=O)CCC2)C1c1cn(Cc2ccc(Cl)cc2Cl)nc1-c1ccccc1 (stereo unspecified)	?	0.2%	?	16.4µM*	2.82µM*	-0.4%
CCCC/C=C1/CCC(CN(C)C)C1=O (stereo unspecified)	5.8µM*	-6.8%	?	?	?	-2.2%
COc1ccc(C2CC(=O)c3cnc(NC(=O)c4ccccc4)nc3C2)c(OC)c1 (stereo unspecified)	20.6µM*	5.1%	?	?	?	-9.1%
CCOc1ccc(NC(=O)Nc2cc(C)ccc2F)cc1	7.2%	11.4%[38.3 µM]	13µM*	i	13.1%	-4.1%
N#Cc1ccsc1NC(=O)CCc1ccccc1	?	9.9%	?	?	?	-2.1%
COc1ccc(-n2ncc3c(=O)n(CC(=O)N4CCCc5ccccc54)cnc32)cc1	14.3%	-15.0%[38.3 µM]	?	?	-18.7%	-5.4%
CS(=O)(=O)N(CC(=O)N1CCN(c2ccccc2F)CC1)C1CCCCC1	10.0%	6.5%[38.3 µM]	?	i	20.9%	2.8%
CCOCCCNC(=O)C1CCN(C(=O)c2cc3sccc3n2C)CC1	.	-0.2%	i	i	.	.
